Experimental data published in the supplement of paper PMC11732987, “Enantioselective OTUD7B fragment discovery through chemoproteomics screening and high-throughput optimisation” (Communications Chemistry, 2025).

Experiments:
Assay in all cases: log2 ratio of Biotin-Ahx-Ub-VS probe labelling (fragment/DMSO); higher = less target engagement (more negative = stronger competition), active = hit call of the paper (q ≤ 0.05, log2 ratio ≤ -1)
Conditions in all cases: compound concentration: 200 uM; treatment time: 3 h
[1] = molecular target: T1, USP19 (UniProt O94966)
T1 sequence (whole entry): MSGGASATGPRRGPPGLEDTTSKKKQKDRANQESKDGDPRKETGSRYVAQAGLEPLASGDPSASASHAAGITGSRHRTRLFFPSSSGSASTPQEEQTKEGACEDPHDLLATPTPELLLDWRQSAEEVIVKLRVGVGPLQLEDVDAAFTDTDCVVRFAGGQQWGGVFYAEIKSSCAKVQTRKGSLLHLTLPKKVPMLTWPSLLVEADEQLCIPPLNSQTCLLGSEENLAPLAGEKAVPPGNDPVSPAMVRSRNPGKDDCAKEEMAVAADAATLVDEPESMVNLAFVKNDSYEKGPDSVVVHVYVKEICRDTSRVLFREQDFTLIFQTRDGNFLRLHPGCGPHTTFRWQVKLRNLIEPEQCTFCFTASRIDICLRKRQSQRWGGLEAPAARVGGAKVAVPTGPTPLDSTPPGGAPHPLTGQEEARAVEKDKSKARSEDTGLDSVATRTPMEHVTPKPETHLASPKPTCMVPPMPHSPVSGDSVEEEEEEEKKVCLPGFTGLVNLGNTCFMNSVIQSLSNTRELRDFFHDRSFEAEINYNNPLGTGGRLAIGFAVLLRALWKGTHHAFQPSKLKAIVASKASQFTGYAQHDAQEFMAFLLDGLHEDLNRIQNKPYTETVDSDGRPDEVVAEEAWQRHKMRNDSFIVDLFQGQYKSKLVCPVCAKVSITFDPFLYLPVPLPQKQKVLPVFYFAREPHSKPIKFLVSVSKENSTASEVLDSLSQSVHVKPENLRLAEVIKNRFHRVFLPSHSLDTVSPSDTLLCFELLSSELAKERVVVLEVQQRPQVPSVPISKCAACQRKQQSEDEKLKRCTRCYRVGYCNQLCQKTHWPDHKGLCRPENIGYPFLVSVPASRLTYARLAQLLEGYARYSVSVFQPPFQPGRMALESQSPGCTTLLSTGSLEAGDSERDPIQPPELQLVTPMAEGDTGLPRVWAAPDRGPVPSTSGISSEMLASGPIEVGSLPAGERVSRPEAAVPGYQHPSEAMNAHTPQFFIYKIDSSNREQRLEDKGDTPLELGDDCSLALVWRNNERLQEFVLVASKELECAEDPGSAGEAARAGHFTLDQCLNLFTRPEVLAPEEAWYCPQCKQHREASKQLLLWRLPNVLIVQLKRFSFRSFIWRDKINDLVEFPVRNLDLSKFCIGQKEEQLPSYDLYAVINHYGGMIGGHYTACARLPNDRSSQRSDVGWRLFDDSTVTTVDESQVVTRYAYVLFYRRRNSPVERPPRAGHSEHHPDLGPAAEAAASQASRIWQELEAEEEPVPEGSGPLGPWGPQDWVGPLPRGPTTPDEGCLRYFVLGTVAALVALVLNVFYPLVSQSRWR
Outline: (§1)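 Triplicate samples of HEK293T lysate, 495 µg each, received fragment at 200 µM or vehicle for 3 h, followed by Biotin-Ahx-Ub-VS (0.5 µM final) for 1 h. After NeutrAvidin enrichment of labelled DUBs and LysC/trypsin digestion, peptides were run by diaPASEF LC-MS/MS. The values are average log2 fragment/vehicle ratios from global-median-normalised Spectronaut label-free quantities, tested by unpaired t-test on proteins having ≥2 unique peptides.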

[2] = molecular target: T2, USP22 (UniProt Q9UPT9)
T2 sequence (whole entry): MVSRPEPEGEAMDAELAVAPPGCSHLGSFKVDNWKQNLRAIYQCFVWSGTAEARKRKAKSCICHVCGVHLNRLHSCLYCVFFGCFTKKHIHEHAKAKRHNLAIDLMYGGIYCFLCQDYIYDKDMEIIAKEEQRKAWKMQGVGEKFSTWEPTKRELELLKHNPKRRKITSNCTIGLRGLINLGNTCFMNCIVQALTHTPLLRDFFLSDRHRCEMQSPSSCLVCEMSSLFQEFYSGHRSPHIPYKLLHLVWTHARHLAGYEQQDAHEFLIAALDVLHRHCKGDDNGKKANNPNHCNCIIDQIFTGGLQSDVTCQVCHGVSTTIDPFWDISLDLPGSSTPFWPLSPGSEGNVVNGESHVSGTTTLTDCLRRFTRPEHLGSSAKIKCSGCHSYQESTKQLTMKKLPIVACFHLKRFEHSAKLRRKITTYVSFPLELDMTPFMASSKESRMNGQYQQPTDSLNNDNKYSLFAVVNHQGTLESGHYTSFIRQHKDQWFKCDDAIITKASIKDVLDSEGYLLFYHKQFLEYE
Outline: as §1

[3] = molecular target: USP24 (UniProt Q9UPU5)
USP24, sequence (Q9UPU5 whole entry): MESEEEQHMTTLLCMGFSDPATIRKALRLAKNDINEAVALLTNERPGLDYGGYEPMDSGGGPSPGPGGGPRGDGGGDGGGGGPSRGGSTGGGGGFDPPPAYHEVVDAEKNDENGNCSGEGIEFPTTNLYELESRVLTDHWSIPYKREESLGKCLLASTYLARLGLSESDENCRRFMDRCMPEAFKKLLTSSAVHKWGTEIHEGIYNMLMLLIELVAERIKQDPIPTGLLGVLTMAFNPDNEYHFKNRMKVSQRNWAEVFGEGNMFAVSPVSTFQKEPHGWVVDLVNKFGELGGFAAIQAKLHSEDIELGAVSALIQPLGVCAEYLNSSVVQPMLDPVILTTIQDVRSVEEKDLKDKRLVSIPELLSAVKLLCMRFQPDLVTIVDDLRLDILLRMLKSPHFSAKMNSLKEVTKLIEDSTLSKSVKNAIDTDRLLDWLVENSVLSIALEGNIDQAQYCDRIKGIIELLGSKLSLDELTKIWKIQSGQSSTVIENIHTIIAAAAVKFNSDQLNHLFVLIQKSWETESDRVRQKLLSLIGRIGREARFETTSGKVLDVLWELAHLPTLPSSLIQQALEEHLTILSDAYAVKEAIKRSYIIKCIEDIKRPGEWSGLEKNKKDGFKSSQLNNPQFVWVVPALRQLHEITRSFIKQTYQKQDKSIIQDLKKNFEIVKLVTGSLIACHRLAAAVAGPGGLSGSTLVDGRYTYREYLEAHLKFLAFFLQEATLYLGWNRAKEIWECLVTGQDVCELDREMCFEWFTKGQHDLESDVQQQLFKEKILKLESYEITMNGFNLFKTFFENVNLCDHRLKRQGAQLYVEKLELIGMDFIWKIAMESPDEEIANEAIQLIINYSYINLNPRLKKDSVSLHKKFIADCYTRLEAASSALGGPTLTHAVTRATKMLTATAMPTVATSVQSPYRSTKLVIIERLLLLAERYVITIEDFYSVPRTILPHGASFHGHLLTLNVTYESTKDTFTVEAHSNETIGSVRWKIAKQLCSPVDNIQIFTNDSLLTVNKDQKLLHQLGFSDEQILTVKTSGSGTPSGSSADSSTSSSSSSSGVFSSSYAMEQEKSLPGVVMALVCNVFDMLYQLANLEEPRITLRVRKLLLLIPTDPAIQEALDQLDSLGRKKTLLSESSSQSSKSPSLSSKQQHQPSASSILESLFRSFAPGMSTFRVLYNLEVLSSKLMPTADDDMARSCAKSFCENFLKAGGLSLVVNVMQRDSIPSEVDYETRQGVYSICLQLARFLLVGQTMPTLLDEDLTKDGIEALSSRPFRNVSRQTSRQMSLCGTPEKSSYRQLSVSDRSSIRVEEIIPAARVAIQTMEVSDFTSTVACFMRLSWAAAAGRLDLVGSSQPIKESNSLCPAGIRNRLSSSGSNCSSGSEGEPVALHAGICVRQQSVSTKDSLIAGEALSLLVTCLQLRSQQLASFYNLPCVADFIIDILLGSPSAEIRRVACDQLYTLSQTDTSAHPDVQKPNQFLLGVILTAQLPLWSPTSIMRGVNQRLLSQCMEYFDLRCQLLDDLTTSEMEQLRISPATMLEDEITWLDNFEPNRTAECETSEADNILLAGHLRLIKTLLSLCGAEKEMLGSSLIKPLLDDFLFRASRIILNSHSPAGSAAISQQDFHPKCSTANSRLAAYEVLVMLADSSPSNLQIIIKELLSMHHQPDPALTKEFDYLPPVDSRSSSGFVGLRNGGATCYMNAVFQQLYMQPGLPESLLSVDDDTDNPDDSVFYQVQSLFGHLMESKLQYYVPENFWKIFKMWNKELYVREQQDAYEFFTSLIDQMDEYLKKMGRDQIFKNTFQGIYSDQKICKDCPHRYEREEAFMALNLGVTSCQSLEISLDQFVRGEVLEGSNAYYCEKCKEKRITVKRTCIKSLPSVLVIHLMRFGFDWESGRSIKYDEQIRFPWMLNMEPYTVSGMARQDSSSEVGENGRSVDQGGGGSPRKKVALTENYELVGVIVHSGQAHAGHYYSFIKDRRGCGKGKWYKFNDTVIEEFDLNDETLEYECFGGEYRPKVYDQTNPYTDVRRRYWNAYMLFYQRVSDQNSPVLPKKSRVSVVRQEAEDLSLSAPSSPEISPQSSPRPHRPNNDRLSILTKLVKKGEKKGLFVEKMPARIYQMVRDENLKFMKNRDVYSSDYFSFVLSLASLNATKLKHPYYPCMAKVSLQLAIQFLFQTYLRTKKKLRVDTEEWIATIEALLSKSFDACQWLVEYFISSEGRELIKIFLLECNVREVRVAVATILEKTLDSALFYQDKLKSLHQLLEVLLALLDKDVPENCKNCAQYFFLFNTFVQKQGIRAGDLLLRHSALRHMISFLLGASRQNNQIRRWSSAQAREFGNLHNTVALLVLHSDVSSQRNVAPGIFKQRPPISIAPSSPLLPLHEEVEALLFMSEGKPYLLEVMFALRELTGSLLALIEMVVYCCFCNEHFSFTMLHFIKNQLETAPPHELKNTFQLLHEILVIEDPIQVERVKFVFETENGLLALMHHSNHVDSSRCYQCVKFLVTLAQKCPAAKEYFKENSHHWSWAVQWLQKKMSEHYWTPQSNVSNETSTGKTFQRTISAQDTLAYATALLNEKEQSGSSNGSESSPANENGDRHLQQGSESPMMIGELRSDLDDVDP
Outline: as §1

[4] = molecular target: T3, USP25 (UniProt Q9UHP3)
T3 sequence (whole entry): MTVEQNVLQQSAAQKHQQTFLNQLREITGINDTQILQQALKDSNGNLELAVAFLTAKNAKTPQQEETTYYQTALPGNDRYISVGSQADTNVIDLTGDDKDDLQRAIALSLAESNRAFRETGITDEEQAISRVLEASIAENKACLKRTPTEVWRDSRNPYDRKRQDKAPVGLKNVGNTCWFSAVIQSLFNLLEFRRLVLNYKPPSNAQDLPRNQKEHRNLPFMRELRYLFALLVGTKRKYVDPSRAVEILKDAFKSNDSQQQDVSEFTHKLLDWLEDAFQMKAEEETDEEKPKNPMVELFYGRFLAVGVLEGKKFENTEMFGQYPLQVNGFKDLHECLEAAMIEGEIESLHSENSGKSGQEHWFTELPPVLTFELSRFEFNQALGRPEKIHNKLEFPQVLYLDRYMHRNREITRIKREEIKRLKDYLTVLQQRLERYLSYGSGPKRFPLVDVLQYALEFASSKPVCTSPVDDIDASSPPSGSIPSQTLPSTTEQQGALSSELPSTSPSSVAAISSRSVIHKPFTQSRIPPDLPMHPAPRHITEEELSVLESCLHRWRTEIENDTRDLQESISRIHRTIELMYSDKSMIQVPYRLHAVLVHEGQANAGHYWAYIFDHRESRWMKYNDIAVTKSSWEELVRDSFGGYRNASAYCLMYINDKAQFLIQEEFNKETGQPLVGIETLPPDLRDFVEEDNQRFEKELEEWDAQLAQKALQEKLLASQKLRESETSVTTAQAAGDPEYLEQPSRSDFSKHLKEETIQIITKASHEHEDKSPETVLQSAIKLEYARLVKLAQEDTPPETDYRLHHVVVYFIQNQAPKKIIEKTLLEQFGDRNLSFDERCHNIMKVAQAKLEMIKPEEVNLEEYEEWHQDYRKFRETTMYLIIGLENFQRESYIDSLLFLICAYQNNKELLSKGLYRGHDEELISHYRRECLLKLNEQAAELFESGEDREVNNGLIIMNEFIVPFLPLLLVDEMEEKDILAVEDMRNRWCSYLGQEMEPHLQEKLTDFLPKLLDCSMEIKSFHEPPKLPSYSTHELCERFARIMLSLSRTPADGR
Outline: as §1

[5] = molecular target: T4, USP28 (UniProt Q96RU2)
T4 sequence (whole entry): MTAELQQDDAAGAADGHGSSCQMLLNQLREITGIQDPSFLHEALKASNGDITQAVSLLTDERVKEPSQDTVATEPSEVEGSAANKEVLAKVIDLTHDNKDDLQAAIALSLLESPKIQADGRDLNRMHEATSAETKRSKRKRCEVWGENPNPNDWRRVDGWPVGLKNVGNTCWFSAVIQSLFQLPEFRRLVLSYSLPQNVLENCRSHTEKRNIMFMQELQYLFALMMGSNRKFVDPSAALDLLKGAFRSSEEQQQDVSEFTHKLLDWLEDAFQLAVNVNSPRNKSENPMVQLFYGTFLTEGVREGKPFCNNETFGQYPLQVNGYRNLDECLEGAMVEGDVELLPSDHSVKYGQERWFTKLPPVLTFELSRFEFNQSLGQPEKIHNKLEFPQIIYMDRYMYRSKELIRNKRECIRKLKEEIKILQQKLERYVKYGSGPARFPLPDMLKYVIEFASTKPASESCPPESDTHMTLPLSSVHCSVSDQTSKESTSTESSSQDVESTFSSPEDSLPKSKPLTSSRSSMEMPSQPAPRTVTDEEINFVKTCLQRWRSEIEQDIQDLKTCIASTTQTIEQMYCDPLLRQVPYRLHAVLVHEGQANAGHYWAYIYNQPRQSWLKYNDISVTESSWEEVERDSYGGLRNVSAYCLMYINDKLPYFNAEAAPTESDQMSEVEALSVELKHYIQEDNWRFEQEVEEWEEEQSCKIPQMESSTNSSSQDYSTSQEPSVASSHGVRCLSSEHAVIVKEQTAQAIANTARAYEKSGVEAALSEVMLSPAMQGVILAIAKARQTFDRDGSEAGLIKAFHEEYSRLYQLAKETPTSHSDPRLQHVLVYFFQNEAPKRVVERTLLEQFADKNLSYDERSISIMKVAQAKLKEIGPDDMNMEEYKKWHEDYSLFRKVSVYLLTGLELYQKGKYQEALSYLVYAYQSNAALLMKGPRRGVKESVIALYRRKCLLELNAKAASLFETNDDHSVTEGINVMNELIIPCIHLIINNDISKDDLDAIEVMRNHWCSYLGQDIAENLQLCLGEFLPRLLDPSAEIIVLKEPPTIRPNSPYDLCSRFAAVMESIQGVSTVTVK
Outline: as §1

Measured: log2 ratio of Biotin-Ahx-Ub-VS probe labelling

Cc1nc(CNC(=O)CCl)c2ccccn12.Cl
inactive: [1] -0.106 | [2] 0.0129 | [3] -0.108 | [4] -0.0552 | [5] -0.23
